An excerpt weighted towards active compounds, which were near 11% of everything screened.
hNpr1 antagonist – human Npr1 receptor antagonism; HEK293 hNpr1 GloSensor cGMP, ANP-stimulated luminescence; Potency, µM (doses to about 46.3 µM), most hits filed as inhibitors; 1.6% of 76,000 active; AID 1347048; calls by dose curve; note: nearly all actives have a fitted effect of over 60% in size
Target sequence (P16066 whole entry, looked up): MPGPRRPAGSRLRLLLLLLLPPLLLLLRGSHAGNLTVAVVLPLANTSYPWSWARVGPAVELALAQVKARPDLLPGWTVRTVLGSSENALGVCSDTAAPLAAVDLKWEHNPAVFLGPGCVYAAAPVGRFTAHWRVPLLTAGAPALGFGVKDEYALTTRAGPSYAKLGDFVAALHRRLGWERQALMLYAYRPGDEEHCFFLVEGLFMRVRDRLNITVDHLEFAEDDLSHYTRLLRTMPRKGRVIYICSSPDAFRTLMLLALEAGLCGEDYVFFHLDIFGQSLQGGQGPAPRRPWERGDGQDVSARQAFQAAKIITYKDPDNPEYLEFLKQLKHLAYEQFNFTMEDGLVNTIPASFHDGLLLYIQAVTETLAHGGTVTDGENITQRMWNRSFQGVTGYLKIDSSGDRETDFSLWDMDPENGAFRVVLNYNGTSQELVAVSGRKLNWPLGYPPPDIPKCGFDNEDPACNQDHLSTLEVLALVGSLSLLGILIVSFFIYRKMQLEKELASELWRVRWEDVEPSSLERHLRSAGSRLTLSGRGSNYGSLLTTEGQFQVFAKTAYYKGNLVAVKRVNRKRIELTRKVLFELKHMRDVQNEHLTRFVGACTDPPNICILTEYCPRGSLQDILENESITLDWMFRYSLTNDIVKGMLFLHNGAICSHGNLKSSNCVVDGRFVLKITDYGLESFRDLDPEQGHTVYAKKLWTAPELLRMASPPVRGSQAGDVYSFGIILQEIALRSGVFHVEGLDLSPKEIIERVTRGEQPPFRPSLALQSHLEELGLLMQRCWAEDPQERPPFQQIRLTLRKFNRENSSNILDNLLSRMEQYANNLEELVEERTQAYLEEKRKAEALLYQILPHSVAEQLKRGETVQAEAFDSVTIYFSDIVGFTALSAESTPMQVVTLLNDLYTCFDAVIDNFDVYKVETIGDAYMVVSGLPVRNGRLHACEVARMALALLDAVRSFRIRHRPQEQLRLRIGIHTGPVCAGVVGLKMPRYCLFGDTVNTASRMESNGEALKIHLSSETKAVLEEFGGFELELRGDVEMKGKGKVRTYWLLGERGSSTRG
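HEK293 cells stably expressing human Npr1 and cGMP GloSensor pGS-40F, loaded 2 h with 2% GloSensor reagent, given compound 30 min at room temperature. Luminescence read before and 20 min after 0.1 nM hNppA.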
FLuc inh-1 – inhibitors of firefly (Photinus pyralis) luciferase; P08659; purified P. pyralis luciferase, luminescence, biochemical; Potency, µM (series often up to 115 µM), hits mostly inhibitors; 2.5% of 76,000 active; AID 1347043; note: nearly all actives have a fitted effect of over 65% in size
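Purified P. pyralis luciferase (10nM final) in 50mM Tris acetate pH 7.5, 10mM Mg acetate, 0.01% Tween-20, 0.05% BSA with 10uM D-luciferin and 10uM ATP. Compounds titrated qHTS. Luminescence imaged on CCD.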
HEK293 tox – cytotoxic compounds in HEK 293 cells | Potency, µM (top dose mostly 115 µM), usual class: inhibitors | 6.6% of 94,000 active | HEK 293 viability, ATP luminescence (CellTiter-Glo), 48-72 h; note: nearly all actives have a fitted effect of over 60% in size
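Read-out: CellTiter-Glo ATP luminescence. Cells: HEK 293, 250 cells/well. Exposure: 48 or 72 hr, 37 degree Celsius.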
NIH3T3 tox – NIH 3T3 cell cytotoxicity | 4.3% of 94,000 active | NIH 3T3 viability, CellTiter-Glo ATP luminescence, 48-72 h | AID 1345082 | Potency, µM (doses to about 96.7 µM), actives largely listed as inhibitors; note: nearly all actives have a fitted effect of over 55% in size
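Mouse fibroblast NIH 3T3 cells, 400 per well, received compound via pintool and were incubated for 48 or 72 hr prior to CellTiter-Glo ATP luminescence measurement.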
FLuc SDR no ATP – firefly luciferase binding stabilization, ATP absent. Purified FLuc-C-HiBiT, Nano-Glo HiBiT luminescence, no ATP. 7.8% of 1,300 active. Potency, µM (highest dose often 32.7 µM), hits mostly activators. AID 1963318. shares compounds with FLuc inh-1; note: nearly all actives have a fitted effect of over 55% in size
FLuc SDR ATP – firefly luciferase binding stabilization, ATP added | purified FLuc-C-HiBiT + ATP, HiBiT complementation luminescence | Potency, µM (top dose mostly 32.7 µM), actives largely listed as activators | shares compounds with FLuc inh-1 | AID 1963319 | 8.7% of 1,300 active;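 note: signal reports ligand binding via conformational change of the enzyme rather than luciferase catalysis; nearly all actives have a fitted effect of over 55% in size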
FLuc inh-2 – blocks firefly luciferase enzymatic activity. 42% of 1,300 active. shares compounds with FLuc inh-1. Potency, µM (top dose mostly 32.7 µM), actives largely listed as inhibitors. purified FLuc-C-HiBiT enzyme, luciferin luminescence. AID 1963320; note: nearly all actives have a fitted effect of over 70% in size
Of the large screens only hits and unclear results are named; the others gave an inactive call (follow-up assays come after a bar, where shown). Unless noted, calls come from the whole dose curve; as a rule, active = well fitted curve in the direction sought with a large enough effect; inconclusive = small, poorly fitted or top-dose-only effect, or another doubt; inactive = no such curve, though single readings can be large; an effect the other way counts as inactive or inconclusive.

O=C(c1ccccc1F)N1CCCC(C(=O)N2CCCC2c2nc3ccncc3[nH]2)C1 (stereo unspecified)	none (no result: hNpr1 antagonist, FLuc inh-1)
CN(C1CCc2nn(CC3CC3)c(=O)n2CC1)S(=O)(=O)c1ccccc1F (stereo unspecified)	NIH3T3 tox inconclusive (no result: hNpr1 antagonist, FLuc inh-1)
Cc1ccc(-n2ncc3c(N4CCC(Cc5ccccc5)CC4)ncnc32)cc1C	none (no result: hNpr1 antagonist, FLuc inh-1, HEK293 tox, NIH3T3 tox) | FLuc SDR no ATP inactive | FLuc SDR ATP inactive | FLuc inh-2 inactive
O=C(c1ccoc1)N1CCCn2cc(-c3ccccc3)nc21	FLuc inh-1 inconclusive, HEK293 tox inconclusive
CN(C(=O)OC(C)(C)C)c1ccc(-c2nc3ccccc3s2)cc1	none (no result: hNpr1 antagonist, FLuc inh-1, HEK293 tox, NIH3T3 tox) | FLuc SDR no ATP 1.4µM | FLuc SDR ATP 0.351µM | FLuc inh-2 0.0989µM
COc1ccc(/C=C/c2ccc3c(c2)C(=O)N2CC[C@H](NC(=O)CCC(=O)O)[C@H]2C(=O)N3)cc1	FLuc inh-1 6.3µM | FLuc SDR no ATP inconclusive | FLuc SDR ATP inconclusive | FLuc inh-2 inconclusive
CC(C)c1ccc(CC(=O)N2CCCc3ncc(C(=O)NCc4ccncc4)cc32)cc1	HEK293 tox inconclusive
COc1ccccc1OC(C)C(=O)Nc1ccc(-c2nc3ccccc3s2)cc1 (stereo unspecified)	none (no result: hNpr1 antagonist, FLuc inh-1, HEK293 tox, NIH3T3 tox) | FLuc SDR no ATP inactive | FLuc SDR ATP inactive | FLuc inh-2 inactive
COc1cccc(Nc2ncc(-c3ccc(OC)nc3)c3c2OCC3)c1	FLuc inh-1 5.6µM, HEK293 tox inconclusive, NIH3T3 tox inconclusive | FLuc SDR no ATP inactive | FLuc SDR ATP inactive | FLuc inh-2 inconclusive
Fc1cccc(-c2cnc(Nc3ccc(N4CCOCC4)cc3)c3c2CCO3)c1	FLuc inh-1 10µM, HEK293 tox inconclusive, NIH3T3 tox inconclusive | FLuc SDR no ATP inactive | FLuc SDR ATP inactive | FLuc inh-2 inconclusive
COc1cccc(CN2Cc3nc(-c4ccsc4)ccc3OCC2=O)c1	HEK293 tox inconclusive, NIH3T3 tox inconclusive
CCOC(=O)C1=C(C)N=C2SC=C(CC(=O)Nc3cccc(OC)c3)N2C1c1cccc(OC)c1 (stereo unspecified)	HEK293 tox inconclusive, NIH3T3 tox inconclusive
CC(C)c1ccc(NC(=O)O[C@@H]2CO[C@H]3[C@@H]2OC[C@@H]3NS(=O)(=O)c2cccs2)cc1	FLuc inh-1 11.2µM, HEK293 tox inconclusive, NIH3T3 tox inconclusive | FLuc SDR no ATP inactive | FLuc SDR ATP inactive | FLuc inh-2 inconclusive
O=C(C1CCCC1)N1CCC2(CC1)CC(CO)N(C(=O)c1ccccc1)C2 (stereo unspecified)	HEK293 tox inconclusive (no result: hNpr1 antagonist, FLuc inh-1)
CC(C)Oc1ccc(C(=O)Nc2ccc(-c3nc4ccccc4s3)cc2)cc1	none (no result: hNpr1 antagonist, FLuc inh-1, HEK293 tox, NIH3T3 tox) | FLuc SDR no ATP inactive | FLuc SDR ATP inactive | FLuc inh-2 inactive
CNC(=O)c1cccc(-c2cnc(NC(=O)Cc3ccccc3)c3c2CCO3)c1	hNpr1 antagonist 8.9µM, FLuc inh-1 0.45µM, HEK293 tox inconclusive, NIH3T3 tox inconclusive | FLuc SDR no ATP 11µM | FLuc SDR ATP inconclusive | FLuc inh-2 3.2µM
Cc1cc(Cl)ccc1-n1ncc2c(N3CCCCC3)ncnc21	none (no result: hNpr1 antagonist, FLuc inh-1, HEK293 tox, NIH3T3 tox) | FLuc SDR no ATP inactive | FLuc SDR ATP inconclusive | FLuc inh-2 4.4µM
CN(C)C(=O)c1ccc(-c2ncc3c(n2)OCCN(Cc2ccc(F)cc2F)C3=O)cc1	FLuc inh-1 44.7µM, HEK293 tox inconclusive
Fc1ccc(-c2cc(CC3(NC4CCCCC4)COC3)no2)cc1	HEK293 tox inconclusive
CC1(NC(=O)C2CC2)CN(Cc2nc(-c3ccccc3)cs2)C1	hNpr1 antagonist inconclusive, FLuc inh-1 13µM, NIH3T3 tox inconclusive | FLuc SDR no ATP inactive | FLuc SDR ATP inactive | FLuc inh-2 inconclusive
Cc1ccccc1CC(=O)N1CCC2(CC1)CC(O)CCO2 (stereo unspecified)	none (no result: hNpr1 antagonist, FLuc inh-1)
O=C(c1cccc(O)c1)N1CCc2c(n(Cc3cccnc3)n(-c3ccccc3)c2=O)C1	NIH3T3 tox inconclusive
COc1ccc(-c2ccc3ncc(Nc4cccc(C(F)(F)F)c4)n3n2)cn1	HEK293 tox 45µM, NIH3T3 tox inconclusive
COCC(C)Nc1ncnc2c1cnn2-c1cccc(Cl)c1 (stereo unspecified)	none (no result: hNpr1 antagonist, FLuc inh-1, HEK293 tox, NIH3T3 tox) | FLuc SDR no ATP inactive | FLuc SDR ATP inactive | FLuc inh-2 inconclusive
NC(=O)c1cccc(-c2cc3c(cn2)CN(Cc2ccccc2)CCN3)c1	FLuc inh-1 14µM, HEK293 tox inconclusive | FLuc SDR no ATP inactive | FLuc SDR ATP inactive | FLuc inh-2 inconclusive
C#CCNC(=O)c1nc(-c2ccccc2OC)c2cnccn12	NIH3T3 tox inconclusive (no result: hNpr1 antagonist, FLuc inh-1)
CC(=O)NC1(C)CCN(Cc2ccc(-c3ccc4c(ccn4C)c3)cc2)C1 (stereo unspecified)	hNpr1 antagonist inconclusive, FLuc inh-1 4.47µM, HEK293 tox inconclusive, NIH3T3 tox inconclusive | FLuc SDR no ATP inactive | FLuc SDR ATP inconclusive | FLuc inh-2 7.18µM
CCN(c1ncnc2c1cnn2-c1cccc(Cl)c1)C1CCCCC1	none (no result: hNpr1 antagonist, FLuc inh-1, HEK293 tox, NIH3T3 tox) | FLuc SDR no ATP inactive | FLuc SDR ATP inconclusive | FLuc inh-2 5.6µM
COC[C@@H]1[C@H](C(=O)NCc2cc(OC)ccc2OC)CCC(=O)N1C	HEK293 tox inconclusive, NIH3T3 tox inconclusive
COc1cccc(C(=O)Nc2ccc(-c3nc4ccccc4s3)c(O)c2)c1	none (no result: hNpr1 antagonist, FLuc inh-1, HEK293 tox, NIH3T3 tox) | FLuc SDR no ATP inactive | FLuc SDR ATP inactive | FLuc inh-2 inactive
O=C1NCCCc2[nH]c(-c3cc(-c4cccc(F)c4)no3)nc21	FLuc inh-1 2.8µM | FLuc SDR no ATP inconclusive | FLuc SDR ATP inconclusive | FLuc inh-2 7µM
CC1Oc2ccc(NC(=O)c3ccccc3Cl)cc2CN(Cc2ccc(F)cc2)C1=O (stereo unspecified)	HEK293 tox 39.8µM, NIH3T3 tox inconclusive
CNC(=O)c1cccc(-c2cnc(Nc3cccnc3OC)c3c2CCO3)c1	hNpr1 antagonist inconclusive, FLuc inh-1 3.5µM, HEK293 tox 28µM, NIH3T3 tox 45µM | FLuc SDR no ATP inactive | FLuc SDR ATP inactive | FLuc inh-2 5.1µM

Assay outcomes as filed in PubChem BioAssay.
